Measurements as given in PubChem BioAssay AID881 (National Center for Advancing Translational Sciences (NCATS), 2007).
“And” between values parts separate entries of the source, which are not always exact repeats. Identical values can stand only once. In all, about 110,000 compounds went through this assay and about 610 (0.55%) were called active. Not shown: some 3% with an inconclusive outcome. The entries come from a sample that favours actives as a whole. Unmarked numbers belong to inactive results. Calls follow the shape of the dose curve; as a rule, active = well fitted inhibition curve with a large enough effect; inconclusive = small, poorly fitted or top-dose-only effect; inactive = no such curve, though single readings can be large or run the other way.

Each compound was assayed against Polyunsaturated fatty acid lipoxygenase ALOX15B (Homo sapiens) (UniProt O15296) (assay: qHTS Assay for Inhibitors of 15-hLO-2 (15-human lipoxygenase 2)). Details: purified 15hLO-2, xylenol orange hydroperoxide absorbance; series mostly up to 57.1 µM; activity change, negative = inhibition: at the top concentration.
Sequence of Polyunsaturated fatty acid lipoxygenase ALOX15B (Homo sapiens) (O15296 whole entry, looked up): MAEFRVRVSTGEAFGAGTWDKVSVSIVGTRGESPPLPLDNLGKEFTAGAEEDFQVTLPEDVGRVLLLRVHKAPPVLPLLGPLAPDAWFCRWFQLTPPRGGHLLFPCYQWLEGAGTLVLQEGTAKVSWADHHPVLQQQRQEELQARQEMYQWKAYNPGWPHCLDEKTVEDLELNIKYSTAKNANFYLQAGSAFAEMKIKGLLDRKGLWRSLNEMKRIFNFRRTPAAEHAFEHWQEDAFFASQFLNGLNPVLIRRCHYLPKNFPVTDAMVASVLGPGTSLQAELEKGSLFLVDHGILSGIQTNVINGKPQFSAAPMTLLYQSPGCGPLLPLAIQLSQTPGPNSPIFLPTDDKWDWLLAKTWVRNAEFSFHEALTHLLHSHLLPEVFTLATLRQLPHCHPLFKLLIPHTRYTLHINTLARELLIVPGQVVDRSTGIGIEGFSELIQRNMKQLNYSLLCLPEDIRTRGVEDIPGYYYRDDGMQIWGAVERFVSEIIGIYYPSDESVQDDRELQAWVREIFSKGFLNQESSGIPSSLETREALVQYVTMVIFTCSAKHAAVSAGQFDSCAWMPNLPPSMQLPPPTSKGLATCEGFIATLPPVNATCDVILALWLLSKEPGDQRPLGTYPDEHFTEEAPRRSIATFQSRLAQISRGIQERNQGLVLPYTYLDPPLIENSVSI
Excerpt: Assay Overview: NIH Molecular Libraries Screening Centers Network [MLSCN] NIH Chemical Genomics Center [NCGC] MLSCN Grant: MH081283-01A1 PI Name: Holman, T.R., University of California, Santa Cruz Human lipoxygenase 15hLO-2 is a member of the closely related lipoxygenase family of enzymes which catalyze the site-specific oxidation of arachidonic acid to various hormone precursor molecules and as such is a candidate for drug development in a variety of disease areas, such as cancer and inflammation. Inhibition of 15hLO-2 activity was screened by utilizing arachidonic acid as a substrate. The extent of hydroperoxide product formation was measured by a secondary chromogenic reaction in which xylenol orange (XO, Sigma-Aldrich, cat. number 39,818-7) reacts with the ferric ions produced from the reaction between the hydroperoxide and ferrous ions. The Fe(III)-XO complex is characterized with red-shifted absorbance at 560 nm. A purified preparation of human 15hLO-2 was supplied by Professor Ted Holman, University of California, Santa Cruz.
Assay Protocol: Buffer: 25 mM Hepes pH 7.5, 0.01% Triton X-100. Reagents/Controls: Buffer in columns 3 and 4 as negative control (no enzyme). Substrate solution: 45 uM arachidonic acid (Sigma-Aldrich, St. Louis, MO) final concentration dispensed throughout the plate. Enzyme: 50 nM 15hLO-2 final concentration in columns 1, 2, 5-48. Column 1 is neutral (100% activity). Column 2 contained pin-transferred titration of NDGA (nordihidroguaiaretic acid, Sigma-Aldrich, N 5023, top concentration 10 mM in DMSO, then 1:2 dilution in duplicate). (Dilution factor: 23 nL into 4 uL.) Chromogenic detection reagent (divalent iron/xylenol orange, Fe-XO): 200 uM xylenol orange plus 300 uM ferrous ammonium sulfate prepared freshly in 50 mM sulfuric acid. Assay Steps: Three uL of enzyme were dispensed to 1536-well Greiner black clear bottom plates. Compounds and controls (23 nL) were transferred via Kalypsys PinTool. The plates were incubated for 15 min at room temperature, and then 1 uL of substrate solution was added to start the reaction. After room temperature incubation for 90 minutes, 4 uL of Fe-XO solution was added to each well followed by a short spin (1000 rpm, 15 sec) and the plates were then incubated for 30 min. The absorbance at 405 and 573 nm were measured using ViewLux (Perkin-Elmer) High-throughput CCD imager and absorbance protocol settings. The 573-to-405 absorbance ratio was used to compute reaction progress.
% is scaled to controls: 0 for no effect and ±100 for the full control effect; potency is read from the fitted curve at half-maximal effect.
Also: nearly all actives have a fitted effect of over 60% in size.

| SMILES | activity change, negative = inhibition | Potency |
| --- | --- | --- |
| CCOc1c2ccc(C(=O)NCc3ccc(OC(F)(F)F)cc3)cc2nn1C | 10.7% |  |
| O=C(Oc1ccccc1)Oc1ccc2c(c1)oc(=O)c1ccccc12 | -17.5% |  |
| COc1ccc(-c2c(C)cc3oc(=O)cc(-c4ccccc4)c3c2C)cc1F | -14% [at 0.0915 µM] |  |
| Cc1ccccc1OCC(=O)NCC(=O)OCC(=O)c1ccc2ccccc2c1 | 5.04% |  |
| COc1ccc(-c2nnc(SC(=O)N3c4ccccc4Sc4ccccc43)o2)cc1 |  | 10 µM (active) |
| CCN(CC)C(=O)CSc1nnc(-c2cccc(OC)c2)o1 | 2.94% |  |
| O=C(CN1C(=O)C2C3C=CC(C3)C2C1=O)Nc1nc(-c2ccccn2)cs1 (stereo unspecified) | 24.9% |  |
| CC[C@@H]1Cc2cc(O)ccc2C2=C1c1ccc(O)cc1C[C@H]2CC |  | 7.94 µM (active) and 3.55 µM (active) |
| CCCCCCCCCCCCCCCCO | 14.3% [at 0.0915 µM] |  |
| CN(C(=O)CSc1nc(C2CC2)nc2ccccc12)c1nc(-c2ccccc2)cs1 | 2.08% |  |
| CC1(C)O[C@@H]2C[C@@H]3[C@H]4C[C@@H](F)C5=CC(=O)C=C[C@]5(C)[C@@]4(F)[C@@H](O)C[C@]3(C)[C@]2(C(=O)CO)O1 | -10.6% [at 0.0915 µM] |  |
| NC(=O)c1nsc(C(=O)N(CC(=O)NCc2ccc(F)cc2)Cc2ccco2)c1N | -1.25% |  |
| CCCc1cc(=O)[nH]c(SCC(=O)c2cc(C)n(CCC)c2C)n1 | -8.86% |  |
| CCc1c(O)nc(SCC(=O)Nc2ccccc2)n(C(C)CC)c1=O (stereo unspecified) | -6.9% |  |
| O=C1CCC[C@@H]2CC(N3CCCCC3)C[C@@H]3CCN1[C@H]23 (stereo partly specified) | -0.97% [at 0.0915 µM] |  |
| Cc1nc2ccccc2c(=O)n1CCCn1ccnc1 | 9.49% [at 11.4 µM] |  |
| O=C(c1cccc(N2CCCC2=O)c1)N1CCOCC1 | -6.64% |  |
| CCCCOC(=O)Nc1sc2nc(C)cc(C)c2c1-n1cccc1 | -6.45% |  |
| CCOC(=O)c1c(NC(=O)CCl)sc(C(=O)N(CC)CC)c1C | -0.801% |  |
| COc1ccc(-c2c(C)cc3oc(=O)cc(-c4ccccc4)c3c2C)cc1OC | -3.53% [at 0.0915 µM] |  |
| COc1ccc(OC)c(Nc2nc(-c3ccc(O)c(O)c3)cs2)c1 |  | 12.6 µM (active) |

| SMILES | activity change, negative = inhibition | Potency |
| --- | --- | --- |
| C=CCN(N=Nc1cccc([N+](=O)[O-])c1)c1cccc([N+](=O)[O-])c1 | -5.62% |  |
| CC(C)c1ccc(N2CCN(C(=O)c3ccccc3NC(=O)/C=C(\C(=O)O)c3ccccc3)CC2)cc1 | -27.6% |  |
| Cn1ccs/c1=N\S(=O)(=O)c1ccc(C(C)(C)C)cc1 | -3.71% |  |
| COc1ccc(CN2CN(C(C)C)CSC2=S)cc1 |  | 5.01 µM (active) |
| Cc1cnc(NC(=O)CSc2nnc(C)s2)s1 | -2.24% |  |
| CC1CCc2c(c3ccccc3[nH]c2=O)O1 (stereo unspecified) | 7.66% |  |
| CCOC(=O)N1CCC(Nc2c(NCCCN3CCN(CC)CC3)c(=O)c2=O)CC1 | 2.51% |  |
| COc1cc(OC)c2c(-c3cccc(-c4cccc(N)c4)c3)cc(=O)oc2c1 | 3.54% [at 0.0915 µM] |  |
| CN(C)c1ccc(CNC2C3CC4CC(C3)CC2C4)cc1 (stereo unspecified) | 67.5% |  |
| CCOC(=O)C1=C(C)c2ccccc2OC1C(=O)OCC (stereo unspecified) | -11.3% [at 0.0915 µM] |  |
| CC(=O)CC(c1ccccc1)C1C(=O)Oc2ccccc2C1=O (stereo unspecified) | 12.2% [at 0.0915 µM] |  |
| Cc1ccc2nc(CC(=O)c3ccc4ccccc4c3)c(=O)[nH]c2c1 | -6.79% [at 11.4 µM] |  |
| CC(C)NS(=O)(=O)c1ccc(NC(=O)C2CCCCC2)cc1 | -5.18% |  |
| Cn1nc(-c2ccccc2)c(-c2nc(-c3ccc(Cl)cc3)no2)c1Cl | -4.91% |  |
| COC(=O)CSc1nnc(-c2cccnc2)o1 | 3.28% |  |
| COc1ccc([N+](=O)[O-])cc1N(CC(O)Cn1nnc2ccccc21)S(=O)(=O)c1ccc(C)cc1 (stereo unspecified) | -1.66% |  |
| COc1ccc(Oc2c(Cl)cnn(-c3ccccc3)c2=O)cc1 | -7.51% |  |
| CC1CCN(c2ccc(S(=O)(=O)Nc3cc(C(=O)O)cc(C(=O)O)c3)cc2[N+](=O)[O-])CC1 | 2.65% |  |
| O=C(O)CSCc1ccc(C(=O)O)o1 | 2.71% |  |
| O=C(O)CCC(=O)O | 15.2% [at 0.0915 µM] |  |
| CC(C)Nc1ncnc2c1nnn2Cc1ccccc1 | -2.57% |  |

| SMILES | activity change, negative = inhibition | Potency |
| --- | --- | --- |
| Brc1ccc(C2=NCCC(c3ccccc3)O2)cc1 (stereo unspecified) | 18.5% [at 0.0915 µM] |  |
| O=C(Nc1ccc(Sc2ccc(Br)cc2)cc1)c1ccco1 | 26.3% |  |
| Cc1ccc(-c2cccc([C@H]3[C@@H]4C=CC[C@@H](C)[C@@H]4C(=O)N3Cc3ccccc3)c2)cc1 | 17.8% [at 0.0915 µM] |  |
| Cc1cc2oc(=O)cc(-c3ccccc3)c2c(C)c1/C=C/c1ccc(F)cc1 | -8.43% [at 0.0915 µM] |  |
| NNc1nnc(NN)c2ccccc12 | 35% [at 0.0915 µM] |  |
| COc1ccc(Nc2nc(-c3ccccc3)cs2)cc1 | -0.853% |  |
| C=CC1(C)CC(=O)C2(O)C(C)(O1)C(OC(C)=O)C(O)C1C(C)(C)CCC(O)C12C (stereo unspecified) | 1.16% [at 0.0915 µM] |  |
| O=S1(=O)CCN(Cc2ccccc2Cl)CC1 | -0.814% |  |
| N#C/C(=C\c1ccccc1)c1n[nH]c(Cn2cncn2)n1 | -7.73% |  |
| Cc1ccc(CNC(=O)CCNS(=O)(=O)c2cccc3nonc23)cc1 | -1.56% |  |
| CCCNC(=O)NCc1ccc(N2CCCC2=O)cc1 | -2.71% |  |
| O=C1OCCN1C(=O)[C@H]1[C@H](c2ccc(F)cc2)C(c2ccccc2)=NN1c1ccc(Br)cc1 | -15.7% [at 0.0915 µM] |  |
| COc1ccc(Nc2cc(=O)oc3ccccc23)cc1 | -1.16% |  |
| C=CCSc1nc(Cc2ccc(Cl)cc2)nc2ccccc12 | 4.17% |  |
| OCCN(Cc1ccccc1)Cc1ccc(Cl)cc1 | -6.06% |  |
| CCCNC(=S)NC1CC2CCCC(C1)N2CC(C)C (stereo unspecified) | 4.08% |  |
| COc1ccc(OC(C)C(=O)Nc2cccnc2)cc1 (stereo unspecified) | 4.53% |  |
| Cc1cccc(-n2cnc(C(=O)Nc3cccnc3)c2)n1 | 3.31% |  |
| COC(=O)c1cc(NC(=O)CC2C(=O)NCCN2C(=O)c2ccc(F)cc2)cc(C(=O)OC)c1 (stereo unspecified) | -1.66% |  |
